Reference: PubChem BioAssay (NCI)
About 79,000 compounds went through this panel and 15% of them were active in at least one assay; those are over-represented in the sample as a whole. Values without a mark were called inactive. The source made the active and inactive calls. Cut-off read from the data, not from the text of the source: active = growth inhibition above about 70%; inactive = the rest.

Assay: NCI Yeast Anticancer Drug Screen. Data for the sgs1 mgt1 strain (AID 161);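 note: 0% = growth of cultures given vehicle only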
Details: S. cerevisiae sgs1 mgt1 strain, at 50.0 µM, stronger effect = higher value
Summary of the method: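 Yeast cells carrying a defined DNA-repair defect were exposed to test compounds. Growth inhibition was measured relative to vehicle-treated controls.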
With O=C(O)CCCCCCCCCCOc1ccc(Cl)cc1Cl the growth inhibition was 94.3% (active).
Compound C=C(CN1CCCC1)C(=O)c1ccc(OC)cc1 has a growth inhibition of 44.4%.
With CNC(=O)OCc1c(COC(=O)NC)c(-c2ccc(OC)cc2)n2c1CCC2 the growth inhibition was 70.9% (active).
With CCCCC(=S)N1CCN(c2ccccc2)CC1 the growth inhibition was 92.1% (active).
CCN(CC)C(=S)N/N=C/c1cc(OC)ccc1O showed a growth inhibition of 62.4%.
With COc1ccc2c(c1)CN1C(CCC3c4ccccc4NC31)C2 (stereo not given) the growth inhibition was 86.7% (active).
CCCCC(=O)N/N=C(\C)[C@]1(O)Cc2c(O)c3c(c(O)c2[C@@H](OC2CC(N)C(O)C(C)O2)C1)C(=O)c1c(OC)cccc1C3=O (stereo not given in full) gave a growth inhibition of 51.5%.
In the case of C=C1C(=O)C23OC2C1CCC(=O)C1(C)CC[C@H](OC(C)=O)C(C)(C)[C@H]1CC3O (stereo not given in full), the growth inhibition is reported as 99.5% (active).
In the case of Cc1nc(N)sc1N=Nc1ccc(Cl)cc1Cl, the growth inhibition is reported as 84.2% (active).
In the case of O=C(O)c1cc2c3ccccc3sc2c2ccccc12, the growth inhibition is reported as 15.1%.
In the case of COc1ccc2c(c1)C(Br)CCC(Br)C2=O (stereo not given), the growth inhibition is reported as 80.3% (active).
Compound Cc1cc(OCCl)ccc1[N+](=O)[O-] has a growth inhibition of 39.1%.
With COC(=O)c1nnc(C(=O)OC)c2c1[nH]c1ccccc12 the growth inhibition was 55.3%.
For O=S(Nc1ccccc1Br)c1ccccc1 (stereo not given), the growth inhibition was 59.2%.
For Cc1c2c(c(C)c3c1OC(C)(C)CC3)OC(C)(C)CC2, the growth inhibition was 62.2%.
In the case of O=c1cc(CSc2ccc(Cl)cc2)occ1O, the growth inhibition is reported as 87.2% (active).
Compound Cc1ccc2c(c1)[n+]([O-])c(N)n[n+]2[O-] has a growth inhibition of 57.1%.
With CC(=O)c1c2c(cc3c1CC1(C3)Cc3cc4c(c(C(=O)O)c3C1)CCC4)CCC2 (stereo not given) the growth inhibition was 89.6% (active).
Work on CCCCCCCCCCC(NC(C)=O)(C(=O)OCC)C(=O)OCC yielded a growth inhibition of 67.3%.
With Cc1nc2c(cnn2C)cc1CCc1ccccc1 the growth inhibition was 19.6%.
Work on CCc1cccc(C)c1NC(=O)C(=O)CC(=O)c1ccccc1Cl yielded a growth inhibition of 43.8%.
For COc1nc(N)c(N=O)c(OCc2ccccc2)n1, the growth inhibition was 91.4% (active).
O=C1O/C(=C2\OC(=O)c3ccccc32)c2ccccc21 showed a growth inhibition of -28.3%.
In the case of Cc1ccc(O)c(C(C)(C)c2ccccc2)c1, the growth inhibition is reported as 99.7% (active).
For CCOC(=O)NN(C(=O)OCC)c1ccc(N=Nc2ccc(OC)cc2)n1C, the growth inhibition was 70.3% (active).
For S=C(NCc1ccccc1)[S][Sb]([S]C(=S)NCc1ccccc1)[c]1ccccc1, the growth inhibition was 96% (active).
O=CCCCc1cc2c(cc1Br)CCC2 gave a growth inhibition of 64.2%.
In the case of CCC(C)CNCCCCCNc1cc(OC)cc2cccnc12 (stereo not given), the growth inhibition is reported as 66.5%.
CNC(=O)NC(c1cc(OC)c(OC)c(OC)c1)c1cc2c(cc1O)OCO2 (stereo not given) showed a growth inhibition of -0.1%.
With CCCCCCCSCc1nc2ccccc2c(C)[n+]1[O-] the growth inhibition was 95.8% (active).
With Cc1[nH]c(=O)[nH]c(=O)c1CN(C)Cc1cc(Cl)cc(Cl)c1O the growth inhibition was 77.4% (active).
For O=C(N/C(=C\c1cccc([N+](=O)[O-])c1)c1nc2ccccc2s1)c1ccccc1, the growth inhibition was 98.9% (active).
With CC1NS(=O)(=O)N(C)C1=O (stereo not given) the growth inhibition was -2.2%.
Work on Cc1csc2[n+]1C(=O)/C(=C\c1ccc([N+](=O)[O-])cc1)S2 yielded a growth inhibition of 50.3%.
In the case of CC(C)c1ccc2c(c1)CCC1C(C)(C(=O)O)CCCC21C (stereo not given), the growth inhibition is reported as 98% (active).
For COc1ncnc2nc(SC)[nH]c12, the growth inhibition was 99.6% (active).
CCN(CC)C(=O)CCCCC(=O)OC(C)C showed a growth inhibition of -24%.
With CC(=O)O/N=C1/CCC2C3CC=C4CC(OC(C)=O)CCC4(C)C3CCC12C (stereo not given) the growth inhibition was 89.9% (active).
In the case of Clc1ccc(CNc2ccc(Br)cc2)cc1, the growth inhibition is reported as 95.8% (active).
For Cc1cnc(C#N)c(C#N)n1, the growth inhibition was 9.95%.
